SMILES strings stand for the structures. Records with an inconclusive call do not appear. Where a call stands in place of a potency, no number is given. Calls of active or inactive are those of the source. The call rests on the fitted dose curve; in most records, active means well fitted activation curve with a large enough effect; inconclusive means small, poorly fitted or top-dose-only effect; inactive means flat fitted curve, though single readings scatter.
Potency means the concentration at half of the fitted maximal effect.

The experiment is described as follows: qHTS Assay for NPC1 Promoter Activators: Initial hit validation from the primary screen. The conditions noted are these: Huh7 NPC1 promoter-luciferase reporter, luminescence, 24 h; series mostly up to 46.1 µM. From the text: NIH Chemical Genomics Center [NCGC] NIH Molecular Libraries Probe Production centers Network [MLPCN] MLPCN Grant: MH089375-01A1 Assay Submitter (PI): Yiannis A. Ioannou NCGC Assay Overview: Niemann Pick Type C (NPC) is a rare neurodegenerative lipidosis that is characterized by lipid storage in the endosomal/lysosomal system. Treatment modalities for this devastating disease are currently non-existent due to the severe obstacles associated with accessing the central nervous system with proteins or genes. The majority of mutations causing NPC disease are missense mutations that are distributed throughout the length of the NPC1 protein, with the most prevalent being the I1061T allele. Although NPC1 mutant proteins may be functional, they are typically trapped in the ER due to misfolding. […] We have developed and optimized a cell based luciferase reporter assay in 1536 well format for the identification of up-regulators of the mutant NPC1 promoter. This assay presents data on the validation of hits from the primary screen.
The NPC1 promoter is cloned in front of the luciferase reporter gene, therefore NPC promoter activation results in luciferase expression. Frozen stock of the NPC1 promoter transfected Huh7 cells were obtained from the laboratory of Dr. Yiannis Ioannou (The Mount Sinai School of Medicine, New York, NY). Cells were propagated and maintained at NCGC in medium containing RPMI-1640 supplemented with 10% FBS, 2mM L-glutamine, and 50ug/ml penicillin/streptomycin. Cells were harvested in and plated for assays in OP-MEM I reduced-serum medium supplemented with 10% FBS. The Amplite luciferase reporter gene assay kit was purchased from ABD Bioquest and prepared/stored according to manufacturers recommendations. qHTS Assay Setup: 1. Dispensed 5ul of Huh7 cells stably expressing NPC1-luciferase at a density of 1500 cells per well 1536-well plates. 2. Incubate cells at 37C, 5% CO2, and 95% humidity for 2 hours. 3. Transferred 23nl per well of compound in DMSO solution. 4. Incubated at 37C, 5% CO2, and 95% humidity for 24 hours. 5. Dispensed 3ul per well of Amplite reagent(ABD Bioquest) per well. 6. Incubate at ambient for 10 minutes. 7. Read using the luminescence protocol on the ViewLux plate reader (Perkin Elmer).
In general terms: Quantitative high-throughput screening tests each substance at several concentrations.
For the molecule `Cc1ccccc1NC(=O)CSc1ccc(-c2cccnc2)nn1`, the Potency entry is “inactive”.
Under `O=S(=O)(c1cccs1)N1CCN(c2ncccn2)CC1` stands “inactive”; under `COc1ccccc1CNC(=O)COc1ccc(C)cc1`, “inactive”.
As for `O=C(CCCN1C(=O)C(c2ccccc2)Oc2cccnc21)Nc1ccccc1Cl` (stereo not given), the Potency entry is “inactive”.
For `NC(=O)C(=O)NN=C1C2CC3CC(C2)CC1C3`, the Potency entry is “inactive”.
For `COC(=O)c1ccc(NC(=O)c2ccc3nc(C)sc3c2)cc1` the value was 888 nM (active).
With `COc1cccc(C(C(=O)NC2CCCC2)N(CCC(C)C)C(=O)CCC(=O)Nc2cc(C)on2)c1` (stereo not given), the Potency entry was “inactive”.
Turning to `OCCC1CN(Cc2nc3ccccc3s2)CCN1C1CCCC1` (stereo not given), the Potency entry was “inactive”.
For `O=C(COC(=O)c1ccc(-c2nnc(-c3ccccc3)o2)cc1)c1ccccc1` the value was 396 nM (active); for `COc1ccc(NC(=O)CSc2ccc([N+](=O)[O-])cc2)cc1S(=O)(=O)N1CCOCC1`, “inactive”.
Under `COc1ccccc1C(=O)Nc1nnc(SCC(=O)NC2CCCC2)s1` stands 705 nM (active); under `Cc1ccc(C)c(Nc2cc(C)nc3ncnn23)c1`, “inactive”; under `O=C(NCCSCc1c(F)cccc1Cl)c1ccc(CN2CCOCC2)cc1`, “inactive”.
For `CC(C)C(NC(=O)c1ccc([N+](=O)[O-])cc1Cl)C(=O)N1CCCC1` (stereo not given), the Potency entry is “inactive”.
In the case of `CC(=O)Nc1ccc(-c2csc(Nc3ncccn3)n2)cc1`, the Potency is 499 nM (active).
For `COC(=O)c1cn(NC(=O)C2CCCCC2)c(=O)c2ccccc12` the value was “inactive”; for `CCCCn1c(CCNC(=O)c2cccs2)nc2ccccc21`, “inactive”; for `O=C(/C=C/c1ccco1)NCC1OCCc2ccccc21` (stereo not given), “inactive”.
Take `Cc1ccc2c(c1)sc1nc(=O)n(-c3ccccc3)c(=O)n12`: the Potency is 705 nM (active).
For `CC1CC(C)CN(CC(=O)N2CCOCC2)C1` (stereo not given) the value was “inactive”.
With `COc1ccc(-c2nnc(SCC(=O)/C(C#N)=C(\C)N)o2)cc1`, the Potency was 223 nM (active).
For `COC(=O)c1sccc1NC(=S)OC` the value was “inactive”; for `Cc1ccccc1NC(=O)Cc1nc(COC(=O)CC(C)c2ccccc2)cs1` (stereo not given), “inactive”.
For the molecule `COc1ccc(S(=O)(=O)N2CCCC(C(=O)NCc3ccncc3)C2)cc1Cl` (stereo not given), the Potency entry is “inactive”.
For `Cc1ccc(C2C3=C(CC(C)(C)CC3=O)N(CCN3CCOCC3)C3=C2C(=O)CC(C)(C)C3)cc1` the value was “inactive”.
Take `Cc1c(C(O)CN2CCN(Cc3ccc4c(c3)OCO4)CC2)c2ccccc2n1C` (stereo not given): the Potency result is “inactive”.
For `O=C(CSc1nnc(Cc2cc(=O)[nH]c(=O)[nH]2)n1-c1ccc(Cl)cc1)NC1CCCC1` the value was “inactive”; for `Nc1c(N(CCO)C(=O)/C=C/c2ccco2)c(=O)[nH]c(=O)n1Cc1ccccc1`, “inactive”.
For `CCOc1ccc(CNC(=O)C2CCCN(S(C)(=O)=O)C2)cc1OC` (stereo not given) the value was “inactive”; for `CCOC(=O)CSc1nc2cc3c(cc2cc1C#N)OCO3`, 888 nM (active).
Take `CC(Sc1nnc(C(F)(F)F)n1C)C(=O)Nc1ccc(S(N)(=O)=O)cc1` (stereo not given): the Potency result was “inactive”.
In the case of `CCN(CC(=O)N(CC(C)C)c1c(N)n(CC(C)C)c(=O)[nH]c1=O)Cc1nc2ccccc2c(=O)[nH]1`, the Potency entry is “inactive”.
For `CC(=O)[C@@H]1[C@@H](C(=O)c2ccc(C)cc2)[C@]2(C(=O)Nc3ccccc32)[C@H]2C=Cc3cc(F)ccc3N12` the value was “inactive”.
For `Cn1c(SCc2ccccc2)nnc1-c1cnccn1` the value was 15800 nM (active); for `Nc1ccc(C(=O)Nc2ccccc2N)cc1`, 15800 nM (active); for `COc1ccc(C2(CNC(=O)/C=C/c3ccco3)CCCC2)cc1OC`, “inactive”.
Under `O=C(c1cc2cc([N+](=O)[O-])ccc2oc1=O)n1cccn1` stands “inactive”; under `CN(C)/C=N/c1c(C#N)cnn1-c1nc2ccccc2s1`, “inactive”.
On to `CC(Sc1ncnc2c1cnn2-c1ccccc1)C(=O)Nc1ccc(N2CCOCC2)cc1` (stereo not given), for which the Potency result is “inactive”.
For the molecule `COc1ccc(-c2cc(C(=O)Nc3ccccc3F)on2)cc1`, the Potency was 31500 nM (active).

The record behind these values is PubChem BioAssay AID493203 (National Center for Advancing Translational Sciences (NCATS), 2011).
